The whole screen tested about 5,500 compounds, of which about 2,000 (36%) were called active. Roughly 18% stayed inconclusive and do not appear here. The list shows a part of the results. A number with no mark means an inactive call. No stated cut-off is given here; in the data, active means normalized growth mostly below about 0.91 (no sharp cut-off); inconclusive means no clear call, values can overlap the other calls; inactive means mostly above about 0.92.
Experiment: chemical genetic growth profiling, strain panel (AID 1159580);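 further: tested at 20 µM; growth read once vehicle control cultures reached saturation at 30 °C; 1 = growth at the plate median or of vehicle wells; lower values mean less growth of the strain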
Settings: S. cerevisiae deletion strains, growth OD
[1] = locus YCL061C, strain MRC1, active compounds read low
[2] = locus YHR030C, strain SLT2, active compounds read low
[3] = locus YAL021C, strain ccr4, active compounds read low
[4] = locus YAL026C, strain drs2, active compounds read low
[5] = locus YAL030W, strain snc1, active compounds read low
[6] = locus YBL061C, strain skt5, active compounds read low
[7] = locus YBR009C, strain hhf1, active compounds read low
[8] = locus YBR023C, strain chs3, active compounds read low
[9] = locus YBR171W, strain sec66, active compounds read low
[10] = locus YBR231C, strain swc5, active compounds read low
[11] = locus YBR279W, strain paf1, active compounds read low
[12] = locus YCL011C, strain gbp2, active compounds read low
[13] = locus YCL016C, strain dcc1, active compounds read low
[14] = locus YCL069W, strain vba3, active compounds read low
[15] = locus YCR088W, strain abp1, active compounds read low
[16] = locus YDL005C, strain med2, active compounds read low
[17] = locus YDL040C, strain nat1, active compounds read low
[18] = locus YDR001C, strain nth1, active compounds read low
[19] = locus YDR069C, strain doa4, active compounds read low
[20] = locus YDR137W, strain rgp1, active compounds read low
[21] = locus YDR159W, strain sac3, active compounds read low
[22] = locus YDR297W, strain sur2, active compounds read low
[23] = locus YDR334W, strain swr1, active compounds read low
[24] = locus YDR335W, strain msn5, active compounds read low
[25] = locus YDR392W, strain spt3, active compounds read low
[26] = locus YEL003W, strain gim4, active compounds read low
[27] = locus YEL037C, strain rad23, active compounds read low
[28] = locus YEL061C, strain CIN8 (second series), active compounds read low
[29] = locus YER015W, strain faa2, active compounds read low
[30] = locus YER016W, strain bim1, active compounds read low
[31] = locus YER111C, strain swi4, active compounds read low
[32] = locus YER155C, strain BEM2 (second series), active compounds read low
[33] = locus YFR010W, strain ubp6, active compounds read low
[34] = locus YGL167C, strain pmr1, active compounds read low
[35] = locus YGL173C, strain kem1, active compounds read low
[36] = locus YGL227W, strain vid30, active compounds read low
[37] = locus YGL240W, strain doc1, active compounds read low
[38] = locus YGL253W, strain hxk2, active compounds read low
[39] = locus YHR013C, strain ard1, active compounds read low
[40] = locus YHR027C, strain rpn1, active compounds read low
[41] = locus YHR079C, strain IRE1, active compounds read low
[42] = locus YHR142W, strain chs7, active compounds read low
[43] = locus YJL092W, strain hpr5, active compounds read low
[44] = locus YJL095W, strain BCK1 (second series), active compounds read low
[45] = locus YJL095W, strain BCK1, active compounds read low
[46] = locus YJL115W, strain asf1, active compounds read low
[47] = locus YJL129C, strain trk1, active compounds read low
[48] = locus YJL154C, strain vps35, active compounds read low
[49] = locus YJL164C, strain tpk1, active compounds read low
[50] = locus YJL166W, strain qcr8, active compounds read low
[51] = locus YJL187C, strain SWE1, active compounds read low
[52] = locus YJR066W, strain TOR1, active compounds read low
[53] = locus YKL160W, strain elf1, active compounds read low
[54] = locus YKR026C, strain gcn3, active compounds read low
[55] = locus YKR091W, strain srl3, active compounds read low
[56] = locus YLL001W, strain dnm1, active compounds read low
[57] = locus YLL026W, active compounds read low
[58] = locus YLL041C, strain sdh2, active compounds read low
[59] = locus YLR027C, strain aat2, active compounds read low
[60] = locus YLR113W, strain HOG1, active compounds read low
[61] = locus YLR221C, strain rsa3, active compounds read low
[62] = locus YLR258W, strain gsy2, active compounds read low
[63] = locus YLR262C, strain YPT6 (second series), active compounds read low
[64] = locus YLR320W, strain mms22, active compounds read low
[65] = locus YLR342W, strain FKS1, active compounds read low
[66] = locus YLR357W, strain rsc2, active compounds read low
[67] = locus YLR370C, strain arc18, active compounds read low
[68] = locus YLR384C, strain iki3, active compounds read low
[69] = locus YML120C, strain ndi1, active compounds read low
[70] = locus YMR058W, strain fet3, active compounds read low
[71] = locus YMR125W, strain sto1, active compounds read low
[72] = locus YMR129W, active compounds read low
[73] = locus YMR205C, strain PFK2, active compounds read low
[74] = locus YMR231W, strain pep5, active compounds read low
[75] = locus YNL071W, strain lat1, active compounds read low
[76] = locus YNL183C, strain NPR1, active compounds read low
[77] = locus YNL209W, strain ssb2, active compounds read low
[78] = locus YNL248C, strain rpa49, active compounds read low
[79] = locus YNL322C, strain KRE1 (second series), active compounds read low
[80] = locus YNR049C, strain mso1, active compounds read low
[81] = locus YOR001W, strain rrp6, active compounds read low
[82] = locus YOR070C, strain gyp1, active compounds read low
[83] = locus YOR080W, strain dia2, active compounds read low
[84] = locus YOR083W, strain WHI5, active compounds read low
[85] = locus YOR106W, strain vam3, active compounds read low
[86] = locus YOR231W, strain MKK1, active compounds read low
[87] = locus YOR265W, strain rbl2, active compounds read low
[88] = locus YOR270C, strain vph1, active compounds read low
[89] = locus YOR290C, strain snf2, active compounds read low
[90] = locus YPL051W, strain arl3, active compounds read low
[91] = locus YPL078C, strain atp4, active compounds read low
[92] = locus YPL106C, strain sse1, active compounds read low
[93] = locus YPL240C, strain hsp82, active compounds read low
[94] = locus YPL256C, strain CLN2, active compounds read low

CCCC(CC(=O)O)(C(=O)O)c1ccccc1 (stereo not drawn)
normalized growth (locus YAL013W, strain DEP1, active compounds read low): 1.01
normalized growth (locus YBR229C, strain ROT2, active compounds read low): 1
normalized growth [1]: 1.01
normalized growth (locus YDL101C, strain DUN1, active compounds read low): 1.01
normalized growth (locus YDR150W, strain NUM1, active compounds read low): 1
normalized growth (locus YEL061C, strain CIN8, active compounds read low): 1.01
normalized growth (locus YGR078C, strain PAC10, active compounds read low): 1
normalized growth (locus YGR229C, strain SMI1, active compounds read low): 1.01
normalized growth [2]: 1.12
normalized growth (locus YHR087W, strain rtc3, active compounds read low): 1
normalized growth (locus YJR043C, strain POL32, active compounds read low): 1.01
normalized growth (locus YJR075W, strain HOC1, active compounds read low): 1
normalized growth (locus YLR039C, strain RIC1, active compounds read low): 1.03
normalized growth (locus YLR058C, strain SHM2 (second series), active compounds read low): 1.01
normalized growth (locus YLR085C, strain ARP6, active compounds read low): 1.05
normalized growth (locus YLR262C, strain YPT6, active compounds read low): 1.02
normalized growth (locus YML094W, strain GIM5, active compounds read low): 1.02
normalized growth (locus YMR219W, strain ESC1, active compounds read low): 1.01
normalized growth (locus YMR263W, strain SAP30, active compounds read low): 1
normalized growth (locus YNL153C, strain GIM3, active compounds read low): 1
normalized growth (locus YNL298W, strain CLA4 (second series), active compounds read low): 1.03
normalized growth (locus YNL322C, strain KRE1, active compounds read low): 0.998
normalized growth (locus YNR030W, strain Alg12, active compounds read low): 1.01
normalized growth (locus YPL055C, strain LGE1, active compounds read low): 1.06
normalized growth (locus YPL241C, strain CIN2, active compounds read low): 1.02
normalized growth (locus YPR135W, strain CTF4, active compounds read low): 1.06

O=C(O)CC(O)(CC(=O)O)C(=O)O
normalized growth [3]: 1
normalized growth [4]: 1.01
normalized growth [5]: 1
normalized growth [6]: 1.01
normalized growth [7]: 1
normalized growth [8]: 1.01
normalized growth [9]: 1.01
normalized growth [10]: 1.01
normalized growth [11]: 1
normalized growth [12]: 1.01
normalized growth [13]: 0.997
normalized growth [14]: 1.01
normalized growth [15]: 1.02
normalized growth [16]: 1.01
normalized growth [17]: 1.01
normalized growth [18]: 0.998
normalized growth [19]: 1.03
normalized growth [20]: 1
normalized growth [21]: 1
normalized growth (locus YDR195W, strain ref2): 1.05
normalized growth [22]: 0.994
normalized growth [23]: 1
normalized growth [24]: 1.01
normalized growth [25]: 0.966
normalized growth [26]: 0.998
normalized growth [27]: 1.01
normalized growth [28]: 1
normalized growth [29]: 1.02
normalized growth [30]: 1.01
normalized growth [31]: 1.01
normalized growth [32]: 1.05
normalized growth [33]: 1.02
normalized growth [34]: 1.01
normalized growth [35]: 0.999
normalized growth [36]: 1.01
normalized growth [37]: 1.02
normalized growth [38]: 0.997
normalized growth [39]: 1
normalized growth [40]: 1.01
normalized growth [2]: 0.979
normalized growth [41]: 0.995
normalized growth [42]: 0.993
normalized growth [43]: 1.01
normalized growth [44]: 1.02
normalized growth [45]: 1.02
normalized growth [46]: 1.03
normalized growth [47]: 1.03
normalized growth [48]: 1.01
normalized growth [49]: 1
normalized growth [50]: 1.03
normalized growth [51]: 1.01
normalized growth [52]: 0.953
normalized growth [53]: 1.01
normalized growth [54]: 1.01
normalized growth [55]: 1.01
normalized growth [56]: 1.01
normalized growth [57]: 0.999
normalized growth [58]: 1.01
normalized growth [59]: 1
normalized growth [60]: 1.02
normalized growth [61]: 0.988
normalized growth [62]: 1.01
normalized growth [63]: 1.02
normalized growth [64]: 0.998
normalized growth [65]: 1.02
normalized growth [66]: 1
normalized growth [67]: 0.982
normalized growth [68]: 1.01
normalized growth [69]: 1.01
normalized growth [70]: 1.01
normalized growth [71]: 1.02
normalized growth [72]: 1.01
normalized growth [73]: 1.01
normalized growth [74]: 1.01
normalized growth [75]: 1
normalized growth [76]: 0.98
normalized growth [77]: 0.998
normalized growth [78]: 1.01
normalized growth [79]: 1
normalized growth [80]: 1
normalized growth [81]: 1.04
normalized growth [82]: 1.01
normalized growth [83]: 1.02
normalized growth [84]: 1.02
normalized growth [85]: 1.02
normalized growth [86]: 0.985
normalized growth [87]: 1.01
normalized growth [88]: 0.988
normalized growth [89]: 0.99
normalized growth [90]: 1.01
normalized growth [91]: 1.03
normalized growth [92]: 1.01
normalized growth [93]: 1
normalized growth [94]: 0.968

CCCCCCCCCCCCCCC(C(=O)O)C(O)(CC(=O)OC)C(=O)O (stereo not drawn)
normalized growth [3]: 1.04
normalized growth [4]: 0.997
normalized growth [5]: 1
normalized growth [6]: 0.97
normalized growth [7]: 0.955
normalized growth [8]: 0.967
normalized growth [9]: 0.999
normalized growth [10]: 0.986
normalized growth [11]: 0.988
normalized growth [12]: 1
normalized growth [13]: 1.01
normalized growth [1]: 0.986
normalized growth [14]: 1.02
normalized growth [15]: 1.02
normalized growth [16]: 0.987
normalized growth [17]: 0.985
normalized growth [18]: 1.02
normalized growth [19]: 1.07
normalized growth [20]: 0.999
normalized growth [21]: 0.996
normalized growth (locus YDR195W, strain ref2): 1.03
normalized growth [22]: 0.994
normalized growth [23]: 1.01
normalized growth [24]: 0.977
normalized growth [25]: 0.857
normalized growth [26]: 0.98
normalized growth [27]: 1
normalized growth [28]: 1.01
normalized growth [29]: 1
normalized growth [30]: 1
normalized growth [31]: 0.964
normalized growth [32]: 0.981
normalized growth [33]: 1.08
normalized growth [34]: 0.981
normalized growth [35]: 0.958
normalized growth [36]: 1
normalized growth [37]: 0.987
normalized growth [38]: 0.966
normalized growth [39]: 1.62 [resistant] (active)
normalized growth [40]: 0.994
normalized growth [2]: 0.973
normalized growth [41]: 1
normalized growth [42]: 0.927
normalized growth [43]: 1.01
normalized growth [44]: 1
normalized growth [45]: 0.952
normalized growth [46]: 0.976
normalized growth [47]: 0.869 (active)
normalized growth [48]: 1.01
normalized growth [49]: 0.979
normalized growth [50]: 0.976
normalized growth [51]: 0.995
normalized growth [52]: 0.898
normalized growth [53]: 0.99
normalized growth [54]: 0.999
normalized growth [55]: 1.01
normalized growth [56]: 0.992
normalized growth [57]: 0.997
normalized growth [58]: 1.01
normalized growth [59]: 0.969
normalized growth [60]: 1.02
normalized growth [61]: 0.947
normalized growth [62]: 1
normalized growth [63]: 0.986
normalized growth [64]: 0.996
normalized growth [65]: 1
normalized growth [66]: 0.926
normalized growth [67]: 1.01
normalized growth [68]: 1
normalized growth [69]: 1.02
normalized growth [70]: 0.9 (active)
normalized growth [71]: 1.01
normalized growth [72]: 1.01
normalized growth [73]: 1.04
normalized growth [74]: 0.941
normalized growth [75]: 1.02
normalized growth [76]: 0.871
normalized growth [77]: 1.01
normalized growth [78]: 0.996
normalized growth [79]: 1.02
normalized growth [80]: 0.999
normalized growth [81]: 0.981
normalized growth [82]: 0.985
normalized growth [83]: 0.994
normalized growth [84]: 0.967
normalized growth [85]: 0.982
normalized growth [86]: 1.02
normalized growth [87]: 1
normalized growth [88]: 1.45 [resistant] (active)
normalized growth [89]: 1.04
normalized growth [90]: 0.95
normalized growth [91]: 0.996
normalized growth [92]: 0.976
normalized growth [93]: 1
normalized growth [94]: 0.999

CCCCCCCCCCCCCCCCC(C(=O)O)C(O)(CC(=O)O)C(=O)O (stereo not drawn)
normalized growth [2]: 0.501 (active)
normalized growth [41]: 0.804 (active)
normalized growth [45]: 0.581 (active)
normalized growth [52]: 0.566 (active)
normalized growth [60]: 0.48 (active)
normalized growth [76]: 0.648 (active)
normalized growth [86]: 0.836 (active)
normalized growth [94]: 0.863

From PubChem BioAssay AID1159580 (chemical genetic matrix, 2015)
